According to PubChem BioAssay:
Where “and” joins values, the source holds several entries; their conditions need not be identical. Identical values can stand only once. Inconclusive results are not listed. For some assays here: Results with a measured potency or affinity are listed apart. Calls of active or inactive are those of the source. Unless noted, no cut-off is given here; in the data, nearly all actives have AC50 up to about 26 µM.

What was measured:
[1] = P. berghei load reduction in hepatocytes – cell-based, HepG2, luciferase luminescence, HepG2 viability, primary screen (AID 624349; in the data active = parasite load remaining mostly below about 12%, no sharp cut-off; inactive = mostly above about 10%;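 note: 100% = mean of DMSO negative control wells on the same plate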); settings: P. berghei liver stage in HepG2, luciferase luminescence, concentration not given here; parasite load remaining: stronger effect = lower value; viability: measured here: HepG2 viability without parasites
[2] = EMT-state selective cytotoxicity in co-culture – imaging, PC-3E GFP, TEM4-18 mCherry, primary screen (AID 1345086;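 active = compounds killing one labelled cell type while sparing the other, by normalised counts and ratio limits, not self-fluorescent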;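 for all read-outs here: cells exposed to compound for 72 h before imaging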;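 for red/green cell ratio (normalised): normalised mesenchymal count divided by normalised epithelial count so high means epithelial killing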); settings: PC-3E GFP / TEM4-18 mCherry co-culture, imaging cell counts, at 1 µM; for red/green cell ratio (normalised): actives lie on both sides, counts scaled to control wells, 1 = unselective
[3] = viability loss in pontine glioma line – cell-based, SU-DIPG-XIII, MIPE4.0, CellTiter-Glo, qHTS, dose response (AID 1347061; cut-off not given, nearly all actives have AC50 up to about 37 µM;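 note: cells exposed to compound for 48 hours before readout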); settings: CellTiter-Glo ATP luminescence
[4] = viability loss in pontine glioma line – cell-based, SU-DIPG-XIII, MIPE5.0, CellTiter-Glo, qHTS, dose response (AID 1347064; cut-off not given, nearly all actives have AC50 up to about 23 µM); settings: CellTiter-Glo ATP luminescence
[5] = growth inhibition of DIPG cells – cell-based, MIPE4.0 library, CellTiter-Glo luminescence, qHTS (AID 1347066; cut-off not given, nearly all actives have AC50 up to about 30 µM;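 note: cells exposed to compound for 48 hours before readout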); settings: SU-DIPG-VI viability, CellTiter-Glo ATP luminescence
[6] = JHH-DIPG-1 glioma cell viability, MIPE5.0 library, CellTiter-Glo luminescence, qHTS (AID 1347067); settings: JHH-DIPG-1 glioma viability, CellTiter-Glo ATP luminescence;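 note: cells exposed to compound for 48 hours before readout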
[7] = viability loss with induced miR-34 in A549 – imaging, A549 dox-inducible miR-34, nuclei and caspase counts, primary screen (AID 1347080;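 active = compounds whose cell count with miR-34 switched on is under 0.7 times the count with it off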); settings: A549 miR-34 inducible, Hoechst nuclei count, 48 h
[8] = MELAS cybrid and Rieske KO viability enhancers – cell-based, MELAS cybrids, Rieske KO mouse fibroblasts, CellTiter-Glo, primary screen (AID 1508586;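 active = mean z-score across replicates of 1.96 or higher in either the MELAS or the Rieske mutant cell line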;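 note: z relative to plate mean and SD of compound and empty wells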); settings: low glucose
[9] = target: NAD(+) hydrolase SARM1 (Homo sapiens) (UniProt Q6SZW1); assay: blocking NAD cleavage by SARM1 SAM-TIR – cell lysate, NAD-Glo luminescence (AID 1508614;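 active = compound whose remaining NAD level is above about 45 nM, limit read from the data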;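 note: higher remaining NAD means stronger inhibition of SARM1 NADase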); settings: SAM-TIR HEK293T lysate NADase, at 1 µM, stronger effect = higher value
Sequence of NAD(+) hydrolase SARM1 (Homo sapiens) (Q6SZW1 whole entry, looked up): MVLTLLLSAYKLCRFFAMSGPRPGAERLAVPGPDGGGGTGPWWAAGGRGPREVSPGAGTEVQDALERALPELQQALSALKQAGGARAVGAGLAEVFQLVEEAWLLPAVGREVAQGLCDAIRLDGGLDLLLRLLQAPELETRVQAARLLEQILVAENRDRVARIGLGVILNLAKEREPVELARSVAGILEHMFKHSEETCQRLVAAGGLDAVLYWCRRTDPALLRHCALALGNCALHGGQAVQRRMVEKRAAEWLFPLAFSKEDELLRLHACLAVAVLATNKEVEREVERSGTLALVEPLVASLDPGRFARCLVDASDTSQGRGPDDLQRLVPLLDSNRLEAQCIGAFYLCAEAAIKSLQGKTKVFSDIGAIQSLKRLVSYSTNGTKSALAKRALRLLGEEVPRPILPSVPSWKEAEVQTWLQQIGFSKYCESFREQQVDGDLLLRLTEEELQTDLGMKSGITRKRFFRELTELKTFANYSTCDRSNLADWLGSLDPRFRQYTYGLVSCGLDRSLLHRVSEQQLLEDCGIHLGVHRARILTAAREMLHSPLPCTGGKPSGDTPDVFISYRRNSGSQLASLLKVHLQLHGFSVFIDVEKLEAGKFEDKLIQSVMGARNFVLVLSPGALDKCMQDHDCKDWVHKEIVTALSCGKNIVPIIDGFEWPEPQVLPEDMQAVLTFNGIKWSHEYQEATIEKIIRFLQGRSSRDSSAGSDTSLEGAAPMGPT

[10] = galactose survival enhancers in mitochondrial complex I cybrids – cell-based, galactose medium, ATP luminescence, primary screen (AID 1645843;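 active = z-score of at least 1.8 in each of two replicates, scored against plate mean and spread of sample wells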;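 note: positive z means more ATP and so rescue of galactose-driven cybrid death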); settings: complex I mutant cybrid cells, 72 h, stronger effect = higher value
[11] = viability loss in pontine glioma line – cell-based, SU-DIPG-XXV, MIPE5.0, CellTiter-Glo, qHTS, dose response (AID 1347065); settings: CellTiter-Glo ATP luminescence;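 note: cells exposed to compound for 48 hours before ATP readout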
[12] = growth inhibition of DIPG cells – cell-based, MIPE5.0 library, qHTS (AID 1347068; cut-off not given, nearly all actives have IC50 up to about 30 µM); settings: SU-DIPG-XXV viability
[13] = target: Mitogen-activated protein kinase 7 (Homo sapiens) (UniProt Q13164); assay: Gal4-ERK5 driven luciferase induction – cell-based, HTS, primary screen (AID 1508626;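 active = luciferase signal above three times the same-plate solvent-only control wells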;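 note: luciferase driven by Gal4-ERK5 fusion binding five Gal4 sites before minimal TATA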); settings: HeLa Gal4-ERK5 transactivation, 18 h, at 5 µM, stronger effect = higher value
Sequence of Mitogen-activated protein kinase 7 (Homo sapiens) (Q13164 whole entry, looked up, the tested form may be a part): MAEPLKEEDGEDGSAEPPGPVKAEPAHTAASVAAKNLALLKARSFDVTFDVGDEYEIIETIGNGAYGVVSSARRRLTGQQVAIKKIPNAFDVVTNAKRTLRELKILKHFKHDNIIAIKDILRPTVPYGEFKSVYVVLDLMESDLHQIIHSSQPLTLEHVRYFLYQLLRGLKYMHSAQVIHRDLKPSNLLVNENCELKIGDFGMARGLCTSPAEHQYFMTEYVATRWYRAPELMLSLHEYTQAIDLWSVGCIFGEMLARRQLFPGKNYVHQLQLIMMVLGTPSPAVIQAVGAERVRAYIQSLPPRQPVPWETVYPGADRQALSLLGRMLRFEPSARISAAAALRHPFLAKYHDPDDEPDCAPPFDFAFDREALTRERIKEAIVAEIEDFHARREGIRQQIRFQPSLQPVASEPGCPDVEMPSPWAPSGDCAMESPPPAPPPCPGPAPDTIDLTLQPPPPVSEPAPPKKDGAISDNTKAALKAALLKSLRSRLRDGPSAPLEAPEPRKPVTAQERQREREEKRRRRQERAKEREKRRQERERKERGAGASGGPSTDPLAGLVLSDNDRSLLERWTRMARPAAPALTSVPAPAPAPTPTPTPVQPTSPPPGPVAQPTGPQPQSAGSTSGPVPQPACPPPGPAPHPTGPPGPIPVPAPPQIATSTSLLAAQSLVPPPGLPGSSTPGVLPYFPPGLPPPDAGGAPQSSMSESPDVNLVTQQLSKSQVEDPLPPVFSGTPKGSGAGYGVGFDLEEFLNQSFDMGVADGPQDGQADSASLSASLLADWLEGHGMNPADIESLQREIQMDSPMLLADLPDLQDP

[14] = target: ATP-dependent translocase ABCB1 (Homo sapiens) (UniProt P08183); assay: P-glycoprotein substrate transport blockade – cell-based (AID 377; in the data active = fluorescence slope change above about 50%); settings: MDR1-expressing cells, fluorescent substrate accumulation slope; stronger effect = higher value; concentration not given here
Sequence of ATP-dependent translocase ABCB1 (Homo sapiens) (P08183 whole entry, looked up): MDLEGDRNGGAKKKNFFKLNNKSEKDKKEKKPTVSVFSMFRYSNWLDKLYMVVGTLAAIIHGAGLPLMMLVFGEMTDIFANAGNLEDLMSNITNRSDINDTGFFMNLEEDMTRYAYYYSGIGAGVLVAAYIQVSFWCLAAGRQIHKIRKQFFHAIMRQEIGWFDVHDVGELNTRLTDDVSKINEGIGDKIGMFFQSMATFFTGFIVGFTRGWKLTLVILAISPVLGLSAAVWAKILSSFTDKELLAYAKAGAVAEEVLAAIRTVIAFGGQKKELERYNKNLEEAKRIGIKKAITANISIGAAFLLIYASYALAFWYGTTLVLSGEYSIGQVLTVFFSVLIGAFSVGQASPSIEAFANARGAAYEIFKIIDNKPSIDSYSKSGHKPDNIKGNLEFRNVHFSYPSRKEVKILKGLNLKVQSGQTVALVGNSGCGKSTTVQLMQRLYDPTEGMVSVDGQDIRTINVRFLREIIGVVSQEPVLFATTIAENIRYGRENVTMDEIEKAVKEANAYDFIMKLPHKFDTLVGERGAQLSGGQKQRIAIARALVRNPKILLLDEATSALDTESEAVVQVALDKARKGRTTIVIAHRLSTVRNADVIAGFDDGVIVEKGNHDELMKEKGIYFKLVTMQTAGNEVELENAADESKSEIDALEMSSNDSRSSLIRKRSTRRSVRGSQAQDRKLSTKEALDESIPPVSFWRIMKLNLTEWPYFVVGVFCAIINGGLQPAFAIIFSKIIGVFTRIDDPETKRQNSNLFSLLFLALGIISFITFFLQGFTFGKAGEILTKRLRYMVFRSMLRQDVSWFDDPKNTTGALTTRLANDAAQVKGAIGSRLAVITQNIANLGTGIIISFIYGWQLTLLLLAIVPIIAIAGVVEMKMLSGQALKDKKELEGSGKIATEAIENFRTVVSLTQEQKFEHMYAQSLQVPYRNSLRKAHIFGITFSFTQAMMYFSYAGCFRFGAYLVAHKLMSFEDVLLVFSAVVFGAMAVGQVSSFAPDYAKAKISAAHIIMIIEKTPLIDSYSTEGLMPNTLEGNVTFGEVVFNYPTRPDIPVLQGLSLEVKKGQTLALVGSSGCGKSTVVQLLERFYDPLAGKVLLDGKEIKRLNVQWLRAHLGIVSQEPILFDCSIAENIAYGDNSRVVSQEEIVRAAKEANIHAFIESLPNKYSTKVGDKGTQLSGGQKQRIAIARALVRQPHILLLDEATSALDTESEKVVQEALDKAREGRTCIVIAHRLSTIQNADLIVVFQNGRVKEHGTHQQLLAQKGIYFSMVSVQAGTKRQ

[15] = blockers of polyQ-driven CASP3 activation – cell-based (AID 1583); settings: polyglutamine-induced caspase-3 activation, cell assay; stronger effect = higher value;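 tested at 10 µM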
[16] = yeast 75Q aggregation reduction – 75Q-TubU reporter (AID 1593); settings: Yeast 75Q polyglutamine aggregation reporter
[17] = restoration of touch response, mutant HTT neurons – whole organism, C. elegans mechanosensory neurons, N-terminal huntingtin (AID 1599); settings: C. elegans polyQ-huntingtin mechanosensory neurons, stronger effect = higher value
[18] = blockers of cytochrome c efflux from mitochondria – biochemical, purified mitochondria (AID 1603); settings: stronger effect = lower value;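 note: mouse liver mitochondria challenged with calcium chloride; signal normalized to the plate average as 100%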
[19] = polyglutamine aggregate formation blockers (AID 1604); settings: polyglutamine-induced protein aggregation inhibition assay; stronger effect = higher value; tested at 2.5 µM
[20] = glutamate transport activators, MN-1 cells, MN-1 cell line (AID 1612); settings: MN-1 motor neuron cells, stronger effect = higher value;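 note: tested at 1 µM final; 0% = mean of DMSO vehicle wells on each plate; positive means more glutamate uptake than control and negative means less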
[21] = 75Q-TubH aggregate inhibition, S. cerevisiae, yeast (AID 1616); settings: S. cerevisiae 75Q-TubH polyglutamine aggregation suppression; stronger effect = higher value
[22] = antimalarial activity against Dd2 strain (AID 2302;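 active = growth inhibition above 50% at the single 2 µM test dose, taken to imply half-maximal potency below 2 µM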;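 note: 0% = DMSO untreated growth and 100% = chloroquine plus artemisinin killed control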); settings: P. falciparum Dd2 in RBCs, LDH growth readout, 72 h; at 2 µM; stronger effect = higher value
[23] = human hepatoma cell viability loss – ATP luminescence, cytotoxicity control for P. falciparum antimalarial project, primary screen (AID 2303;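 active = inhibition above 50%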;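 note: 0% = DMSO wells and 100% = digitonin-killed cells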); settings: HepG2 viability, 24-48 h, at 10 µM, stronger effect = higher value
[24] = target: L-lactate dehydrogenase (Plasmodium falciparum (isolate CDC / Honduras)) (UniProt Q27743); assay: PfLDH activity inhibition – cell lysate, 3D7 strain, counter-screen for P. falciparum growth inhibition project (AID 2304; call rule not given here;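 note: 0% = vehicle and 100% = reference inhibitor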); settings: P. falciparum 3D7 crude extract, LDH APAD/NBT absorbance; at 2 µM; stronger effect = higher value
Sequence of L-lactate dehydrogenase (Plasmodium falciparum (isolate CDC / Honduras)) (Q27743 whole entry, looked up): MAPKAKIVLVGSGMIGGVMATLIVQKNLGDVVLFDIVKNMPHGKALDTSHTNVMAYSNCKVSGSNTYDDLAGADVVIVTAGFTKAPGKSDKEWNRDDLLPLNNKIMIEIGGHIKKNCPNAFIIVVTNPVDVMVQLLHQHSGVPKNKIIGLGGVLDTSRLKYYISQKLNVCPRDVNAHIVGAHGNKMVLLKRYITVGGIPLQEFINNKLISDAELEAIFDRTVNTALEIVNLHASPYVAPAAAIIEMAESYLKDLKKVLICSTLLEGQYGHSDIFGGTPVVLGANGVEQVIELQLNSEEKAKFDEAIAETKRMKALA

[25] = inhibition of 3D7 malaria parasite growth – strain 3D7 (AID 2306; call rule not given here;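 note: 0% = DMSO wells and 100% = chloroquine plus artemisinin control wells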); settings: P. falciparum 3D7 erythrocytic growth, LDH absorbance, 72 h; at 2 µM; stronger effect = higher value
[26] = compounds altering viability of human ES cells (AID 493140; call rule not given here;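 note: cells exposed to compounds for four days before counting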); settings: human embryonic stem cell survival screen; stronger effect = higher value
[27] = viability loss in pontine glioma line – cell-based, SU-DIPG-XVII, MIPE5.0, CellTiter-Glo, qHTS, dose response (AID 1347060); settings: CellTiter-Glo ATP luminescence;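 note: cells exposed to compound for 48 hours before viability readout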
[28] = viability loss in pontine glioma line – cell-based, SU-DIPG-IV, MIPE4.0, CellTiter-Glo, qHTS, dose response (AID 1347063; cut-off not given, nearly all actives have AC50 up to about 30 µM;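 note: compound exposure lasted 48 hours before the viability readout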); settings: CellTiter-Glo ATP luminescence
[29] = measured here: epithelial PC-3E GFP cell survival
[30] = measured here: mesenchymal TEM4-18 mCherry cell survival
[31] = stronger effect = lower value, cell number ratio, induced over uninduced
[32] = measured here: relative caspase fold change +Dox/-Dox
[33] = measured here: total cells with miR-34 induction, stronger effect = lower value
[34] = measured here: total cells without miR-34 induction
[35] = MELAS cybrid survival, CellTiter-Glo 48 h, stronger effect = higher value
[36] = Rieske KO mouse fibroblast survival, CellTiter-Glo 72 h

N#CC(c1ccc(Cl)cc1)c1c(Cl)cc(-n2ncc(=O)[nH]c2=O)cc1Cl (stereo unspecified)
parasite load remaining [1]: 30.6% (inactive) | viability [1]: 99% | red/green cell ratio (normalised) [2]: 0.84 (inactive) | normalised cell number [2, 29]: 1.03 | normalised cell number [2, 30]: 0.86 | AC50 [3]: 23.5 µM (active) | outcome [4]: inactive | AC50 [5]: 13.2 µM (active) | outcome [6]: inactive | fold change [7, 31]: 0.879 (inactive) and 0.842 (inactive) | fold change [7, 32]: 1.15 and 1.36 | cell count [7, 33]: 7450 and 8470 | cell count [7, 34]: 8480 and 10000 | z-score [8, 35]: -0.404 (inactive) and -1.37 (inactive) and -0.711 (inactive) | z-score [8, 36]: 0.144 and -0.703 and -0.429 | remaining NAD [9]: 10 nM (inactive) | z-score [10]: -0.445 (inactive)

COC1=C(OC)C(=O)C(C/C=C(\C)CC/C=C(\C)CC/C=C(\C)CC/C=C(/C)CC/C=C(\C)CC/C=C(\C)CC/C=C(\C)CC/C=C(\C)CC/C=C(\C)CCC=C(C)C)=C(C)C1=O
red/green cell ratio (normalised) [2]: 1.1 (inactive) | normalised cell number [2, 29]: 0.97 | normalised cell number [2, 30]: 1.06 | outcome [4]: inactive | outcome [11]: inactive | outcome [6]: inactive | outcome [12]: inactive | luciferase signal [13]: 80 AU (inactive)

OC(c1cc(C(F)(F)F)nc2c(C(F)(F)F)cccc12)C1CCCCN1 (stereo unspecified)
fluorescence slope change [14]: 96.4% (active) | inhibition [15]: 50.1% | score [16]: 1.42 | rescue above control [17]: 0 | cytochrome c release ratio [18]: 2.44 | inhibition of aggregation [19]: -19.6% | glutamate uptake change [20]: -3.13% | aggregation suppression score [21]: 1.65 | growth inhibition [22]: 99% (active) | inhibition [23]: -3% (inactive) | inhibition [24]: -6% (inactive) | growth inhibition [25]: 96% (active) | survival [26]: 3.83 (inactive) | red/green cell ratio (normalised) [2]: 0.94 (inactive) | normalised cell number [2, 29]: 1.16 | normalised cell number [2, 30]: 1.1 | AC50 [27]: 20.9 µM (active) | AC50 [28]: 26.4 µM (active) | AC50 [11]: 20.9 µM (active) | fold change [7, 31]: 0.709 (inactive) and 0.928 (inactive) | fold change [7, 32]: 1.51 and 4.5 | cell count [7, 33]: 3010 and 11200 | cell count [7, 34]: 4250 and 12100 | z-score [8, 35]: -2.19 (inactive) | z-score [8, 36]: -3.08

C=CC[C@@H]1/C=C(\C)C[C@H](C)C[C@H](OC)[C@H]2O[C@@](O)(C(=O)C(=O)N3CCCC[C@H]3C(=O)O[C@H](/C(C)=C/[C@@H]3CC[C@@H](O)[C@H](OC)C3)[C@H](C)[C@@H](O)CC1=O)[C@H](C)C[C@@H]2OC
inhibition [15]: -0.04% | score [16]: -0.08 | rescue above control [17]: 0 | cytochrome c release ratio [18]: 2.76 | inhibition of aggregation [19]: 0% | glutamate uptake change [20]: 0% | aggregation suppression score [21]: 0.207 | parasite load remaining [1]: 58.3% (inactive) | viability [1]: 97.1% | red/green cell ratio (normalised) [2]: 1.19 (inactive) | normalised cell number [2, 29]: 0.77 | normalised cell number [2, 30]: 0.91 | AC50 [3]: 23.5 µM (active) | AC50 [28]: 1.18 µM (active) | AC50 [11]: 20.9 µM (active) | fold change [7, 31]: 1.03 (inactive) and 0.874 (inactive) | fold change [7, 32]: 1.61 and 2.51 | cell count [7, 33]: 4360 and 8620 | cell count [7, 34]: 4240 and 9860 | remaining NAD [9]: 10 nM (inactive) | luciferase signal [13]: 68 AU (inactive)
